# Hits are enriched below; roughly 3.4% of the tested compounds scored in any of these assays.
# MITF primary = human MITF inhibition, primary screen; O75030; AlphaScreen MITF homodimerization, bead proximity signal; inhibition, % at 2.6 µM; 650,000 compounds, 0.91% hits; AID 1259374; in the data active = inhibition above about 50%;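 note: 0% = vehicle wells with protein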
# TEAD-YAP block = TEAD-YAP interaction inhibition. HEK-TIYL cells, TEAD-Gal4/YAP UAS-luciferase luminescence. inhibition, % at 9.12 µM. 640,000 compounds, 1.4% hits. AID 1259422; in the data active = inhibition above about 32%;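 note: 0% = median of test compound wells and 100% = reference inhibitor wells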
# GPR151 activ = human GPR151 activation. Q8TDV0. PathHunter beta-arrestin GPR151 cells, luminescence. activation, % at 11.2 µM. 650,000 compounds, 1% hits. AID 1508602; in the data active = activation above about 4.9%;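 note: 0% = median of compound wells and 100% = cells with positive control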
# FBW7 activator = activators of human E3 ligase FBW7; Q969H0; AlphaScreen FBW7–phospho-cyclin E peptide binding, activator screen; normalized activity (activation), % at 26.1 µM; 650,000 compounds, 0.13% hits; in the data active = normalized activity above about 1.9%;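 note: purified mutant Fbw7 with reduced substrate affinity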
# GPR151 confirm = human GPR151 activation, confirmation screen; shares compounds with GPR151 activ; GPR151 PathHunter beta-arrestin cells, luminescence, 90 min; % of EA-reagent control over plate median; activation, % at 11.2 µM; 6,700 tested, under 10 active;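 active = mean percent activation across replicates above the confirmation screen cutoff of 4.91%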
# GPR119 ag = activates human GPR119 in a GPR151 counter-screen; 6,700 compounds, 0.3% hits; shares compounds with GPR151 activ; activation, % at 11.2 µM; GPR119 PathHunter beta-arrestin cells, luminescence, 90 min; 0 = compound-well median, 100 = enzyme-acceptor control;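 active = mean percent activation in the counterscreen above 29.09%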;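 note: counterscreen on off-target GPR119 to flag nonselective hits from the GPR151 activator screen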
# * = called active by the depositor; . = no result shown; ! = a repeat was not active.
SMILES,MITF primary,TEAD-YAP block,GPR151 activ,FBW7 activator,GPR151 confirm,GPR119 ag
COCCCN1C(=O)C2C(C(=O)Nc3cccc(SC)c3)C3C=CC2(O3)C1C(=O)NC1CCCCC1 (configuration not stated),11.0,-7.9,5.8*,0.3,0.1,0.7
CN(CCc1ccccn1)Cc1cccc2ccccc12,-2.5,13.6,-1.3,0.0,.,.
Cc1ccc(SC2CC(=O)N(c3ccc(F)cc3F)C2=O)cc1 (configuration not stated),-8.0,0.4,9.8*,0.0,-0.5,-4.7
CCOC(=O)c1cnc(SCc2cccc(F)c2)nc1N,-4.6,-75.2,0.3,0.0,.,.
COc1ccc(-n2nc(C(=O)NCC(=O)Nc3ccc(OC)c(OC)c3)c3ccccc3c2=O)cc1Cl,12.8,31.5,6.3*,0.1,0.3,3.5
Cc1cn2c(=O)c(C(=O)N(C)CC(=O)N(C)C)cnc2s1,-0.8,2.2,-0.6,-0.1,.,.
Clc1ccc(CN2CCN(C3CCCC3)CC2)cc1,45.2,-6.1,0.7,-0.1,.,.
CCOC(=O)c1c(-c2ccc(Cl)cc2)csc1NC(=O)C1CC=CCC1C(=O)O (configuration not stated),-13.4,4.2,-1.0,-0.1,.,.
COc1ccc(C(=O)OCC(=O)c2ccc(C)cc2)cc1,-0.9,2.6,-1.4,0.1,.,.
COc1ccc(/C=C2\SC(=S)N(C(CC(N)=O)C(=O)O)C2=O)c(OC)c1 (configuration not stated),11.8,-0.8,0.9,-0.2,.,.
FC(F)(F)c1cccc(-c2cnnc(N3CCN(c4ccccn4)CC3)n2)c1,11.9,11.8,15.3*,0.1,-0.2,8.9
Cc1ccc2c(c1)CN(CCNC(=O)CCc1ccc(=O)[nH]n1)CC(C)O2 (configuration not stated),-6.6,-6.4,5.3*,0.0,0.2,-0.1
O=C(NCCc1c[nH]c2ccccc12)C12CC3CC(CC(O)(C3)C1)C2,6.2,-10.7,7.6*,-0.1,-0.1,-0.7
Nc1ccc(OCC[n+]2ccc(CCS(=O)(=O)O)cc2)cc1,-0.1,-8.3,0.6,0.0,.,.
CCN1C(=O)/C(=C2\C=Cc3ccccc3N2CCCS(=O)(=O)O)OC1=S,13.0,-6.1,0.3,-0.2,.,.
CN1CCN(Cc2ccc(C#CCCO)cc2)CC1CCO (configuration not stated),-9.6,-0.5,5.0*,0.0,0.0,-0.5
CCNC(=O)N1CCC(C(=O)NC(c2ccccn2)c2ccccc2C)CC1 (configuration not stated),13.1,3.7,-0.5,0.6,.,.
O=C(CSc1nnc(-c2ccc(Br)cc2)o1)NC1CCCC1,3.7,3.2,8.1*,0.1,0.5,1.0
COc1ccc(NC(=O)CCNc2c(N3CCCC3)c(=O)c2=O)cc1,13.7,14.2,6.1*,0.6,-0.2,-5.1
NC(=O)c1ccccc1NC(=O)CCn1c(=O)oc2ccccc21,4.3,3.7,5.0*,-0.2,0.3,7.4
O=C(NCSc1ncccn1)c1ccccc1,-10.1,-4.1,7.6*,-0.1,-0.7,-14.9
CCCn1c(-n2nc(C)cc2C)nc2c1c(=O)n(Cc1ccccc1Cl)c(=O)n2C,12.1,7.7,-0.5,0.1,.,.
Cn1c(SCC(=O)Nc2ccc3nc(SCC(=O)Nc4ccccc4F)sc3c2)nnc1-c1ccc(Cl)cc1Cl,8.4,-2.4,-1.5,0.7,.,.
COc1ccc2c(CNCc3ccc(F)cc3)c(C(=O)O)n(Cc3ccc(C)cc3)c2c1,1.0,5.9,7.8*,-0.1,0.5,2.1
CCc1cccc(NC(=O)CCS(=O)(=O)c2ccc3c(c2)CC(C)N3C(=O)C2CC2)c1 (configuration not stated),7.9,11.7,6.2*,0.0,0.7,-5.9
SMILES,MITF primary,TEAD-YAP block,GPR151 activ,FBW7 activator,GPR151 confirm,GPR119 ag
COCCn1c(-c2ccc(F)cc2)nc2c(c(=O)c3ccccc3n2C)c1=O,-10.8,2.0,-0.3,-0.1,.,.
Cc1cc(C(=O)/C=C/c2ccc(OCC(=O)O)cc2)c(C)s1,1.6,3.7,6.1*,0.1,-0.2,-4.4
CCOC(=O)C1CCN(C(=O)c2ccc(N3CC4CC(C3)c3cccc(=O)n3C4)c(NC(=O)c3ccc(F)cc3)c2)CC1 (configuration not stated),-1.2,6.1,-0.4,-0.1,.,.
CCOC(=O)c1c(NC(=O)C(c2ccccc2)c2ccccc2)sc2c1CCC(C)C2 (configuration not stated),4.1,0.9,1.0,0.0,.,.
CCOC(=O)c1sc(NC(=O)C(C)Sc2nnc(CNC(=O)c3cccs3)n2CCc2ccccc2)c(C(=O)OCC)c1C (configuration not stated),6.6,3.3,-0.3,0.1,.,.
COc1cc(C(=O)Nc2nnc(C)s2)c(Br)c(OC)c1OC,-8.6,-1.1,-2.3,0.8,.,.
CCCCC(=O)Nc1nnc(S(=O)(=O)N(CC)c2ccc(Cl)cc2)s1,-6.4,6.4,5.7*,-0.1,1.1,3.2

# Assay outcomes as filed in PubChem BioAssay.
